Drawing on PubChem BioAssay (NCATS), this text covers outcome, activity change, negative = inhibition and Potency for one compound.

Each structure is given as a SMILES string. Unmarked numbers belong to inactive results. Records with an inconclusive call do not appear. Active and inactive are the calls of the source. Unless noted, the call rests on the fitted dose curve; in most records, active means well fitted curve in the direction sought with a large enough effect; inconclusive means small, poorly fitted or top-dose-only effect, or another doubt; inactive means no such curve, though single readings can be large; an effect the other way counts as inactive or inconclusive. Bounds are passed on as bounds.

Assay [1] is described as follows: AP1 Signaling Pathway (AID 357; active means well fitted curve in either direction with a large enough effect, not every such curve was filed as active;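 further: ME-180 reporter cells stimulated with EGF at its EC50 level; on the % scale 0 is the no-effect control and ±100 the full control effect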). Put shortly: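 A ratiometric CCF4 readout (405 nm excitation; 460 and 530 nm emission) quantified AP-1-driven beta-lactamase in ME-180 cells after 5 h with compound and EC50 EGF; AC50 values were derived for activators and inhibitors.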
The nature of assay [2]: NFAT Signaling Pathway (AID 444; active means well fitted curve in either direction with a large enough effect, not every such curve was filed as active;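 further: carbachol stimulus at about its EC50 of 1 µM final; on the % scale 0 is the no-effect control and ±100 the full control effect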). The following applies: Jurkat NFAT-bla M1, carbachol, beta-lactamase ratio, 5 h; at 38 µM (top of the series). Put shortly: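 Jurkat cells with NFAT-driven β-lactamase reporter and co-expressed M1 receptor, stimulated with carbachol (final 1 uM, ~EC50), compound titration, 5 h at 37 °C. CCF4 loaded 1 h at RT; 460/530 nm ratio gave %activity and AC50.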

A short description of assay [3]: Stat Signaling Pathway (AID 446; active means well fitted curve in either direction with a large enough effect, not every such curve was filed as active;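 further: ME-180 cervical cancer cells given 40 pM IL-6 alongside compound; SIE-controlled beta-lactamase reporter measured as 460/530 nm FRET emission ratio; on the % scale 0 is the no-effect control and ±100 the full control effect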). Put shortly:
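IL-6/STAT signaling read in ME-180 cells via an SIE beta-lactamase reporter. Stimulus was 40 pM IL-6 (its AC50) for 5 hrs, so both activation and inhibition register.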

The target of assay [4] is Glucocorticoid receptor (Homo sapiens) (UniProt P04150). As to the kind of experiment: GR-GFP Redistribution (AID 450;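 active means compounds whose dose series gives a full or clear partial fitted curve of increased nuclear translocation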; further: potency means the concentration at half of the fitted maximal effect). The settings on record: U2OS GR-GFP nuclear translocation, laser cytometry, 2 h.
Sequence of Glucocorticoid receptor (Homo sapiens) (P04150 whole entry, looked up): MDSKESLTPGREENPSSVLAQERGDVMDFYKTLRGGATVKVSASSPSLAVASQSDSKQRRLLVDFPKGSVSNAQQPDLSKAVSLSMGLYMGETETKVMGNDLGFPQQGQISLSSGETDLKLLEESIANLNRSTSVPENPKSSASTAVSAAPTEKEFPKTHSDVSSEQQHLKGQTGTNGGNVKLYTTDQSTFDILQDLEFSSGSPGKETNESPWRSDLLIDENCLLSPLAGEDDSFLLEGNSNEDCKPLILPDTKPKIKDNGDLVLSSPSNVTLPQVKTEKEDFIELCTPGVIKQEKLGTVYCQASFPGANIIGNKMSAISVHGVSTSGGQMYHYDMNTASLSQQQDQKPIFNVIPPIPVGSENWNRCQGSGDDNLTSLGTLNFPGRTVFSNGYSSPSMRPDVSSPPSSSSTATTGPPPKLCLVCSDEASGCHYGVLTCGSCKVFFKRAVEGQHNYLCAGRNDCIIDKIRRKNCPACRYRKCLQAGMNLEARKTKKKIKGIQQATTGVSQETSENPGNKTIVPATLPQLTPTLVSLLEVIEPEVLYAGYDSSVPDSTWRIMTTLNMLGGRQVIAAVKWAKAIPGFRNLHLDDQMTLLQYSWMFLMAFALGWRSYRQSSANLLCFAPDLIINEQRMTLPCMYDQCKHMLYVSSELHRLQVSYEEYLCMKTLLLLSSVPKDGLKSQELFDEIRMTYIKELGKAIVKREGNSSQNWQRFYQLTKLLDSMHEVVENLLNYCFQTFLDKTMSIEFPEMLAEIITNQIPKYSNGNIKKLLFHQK
For assay [5] the target is unchanged. As to the kind of experiment: GR-EFC Redistribution (AID 451; calls by dose curve; further: potency means the concentration at half of the fitted maximal effect). The settings on record: CHO-K1 GR-EFC translocation, beta-gal luminescence, 2 h. Put shortly:
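CHO-K1 cells expressing nuclear EA and GR-ED fragments of b-gal; compounds titrated up to 46 uM final, 2 h at 37 C. GR nuclear translocation read as complemented b-gal luminescence after 1 h RT detection.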

Assay [6] concerns the target Mitogen-activated protein kinase 10 (Mus musculus) (UniProt Q61831). As to the kind of experiment: JNK3 AlphaScreen Assay (AID 530; active means well fitted curve in either direction with a large enough effect, not every such curve was filed as active;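 further: kinase came from lysate of stimulated human HepG2 cells; signal reports phosphorylation of biotinylated GST-cJun 1-79 at Ser73 with 10 µM ATP; on the % scale 0 is the no-effect control and ±100 the full control effect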). Put shortly: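 qHTS format: compounds tested as titrations against IL-1beta/TNF-alpha-activated HepG2 lysate JNK3 with biotin-GST-cJun substrate and 10 uM ATP at room temperature. Loss of anti-phospho-cJun AlphaScreen signal indicates inhibition.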

For assay [7], the target named is 3',5'-cyclic-AMP phosphodiesterase 4B (Homo sapiens) (UniProt Q07343). Put plainly: qHTS Assay for Inhibitors of PDE-IV (AID 607; active means well fitted activation curve with a large enough effect in the main read-out, with a control signal flat, not every such curve was filed as active; further: % of control where 0% means no effect). Put shortly: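 Live HEK293 cells with a modified cyclic nucleotide-gated (CNG) channel report intracellular cAMP via membrane-potential dye fluorescence (ex 535/em 590 nm). Endogenous PDE-IV was targeted. Compounds were tested at up to 22.9 uM final; RO 20-1724 100 uM served as control.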
Sequence of 3',5'-cyclic-AMP phosphodiesterase 4B (Homo sapiens) (Q07343 whole entry, looked up): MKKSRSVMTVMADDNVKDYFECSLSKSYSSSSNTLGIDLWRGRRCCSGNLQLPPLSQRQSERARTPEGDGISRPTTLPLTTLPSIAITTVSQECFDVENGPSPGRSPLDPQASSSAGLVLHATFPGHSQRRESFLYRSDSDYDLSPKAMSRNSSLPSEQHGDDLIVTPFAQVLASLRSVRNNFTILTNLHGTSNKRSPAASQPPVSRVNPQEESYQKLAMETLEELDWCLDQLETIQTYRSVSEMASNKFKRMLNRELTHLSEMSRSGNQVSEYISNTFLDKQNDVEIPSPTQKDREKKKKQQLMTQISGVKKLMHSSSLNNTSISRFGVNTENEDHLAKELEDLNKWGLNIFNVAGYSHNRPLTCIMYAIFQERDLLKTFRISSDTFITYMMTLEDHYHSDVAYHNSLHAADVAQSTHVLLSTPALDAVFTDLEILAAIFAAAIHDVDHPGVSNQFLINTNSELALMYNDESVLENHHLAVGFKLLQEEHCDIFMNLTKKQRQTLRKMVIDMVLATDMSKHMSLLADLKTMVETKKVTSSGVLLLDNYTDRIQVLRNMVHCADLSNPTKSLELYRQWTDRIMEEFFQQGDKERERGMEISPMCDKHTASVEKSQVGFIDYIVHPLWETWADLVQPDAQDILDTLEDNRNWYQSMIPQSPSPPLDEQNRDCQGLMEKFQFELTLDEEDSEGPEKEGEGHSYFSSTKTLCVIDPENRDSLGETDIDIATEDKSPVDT

For assay [8], the target named is Guanine nucleotide-binding protein G(i) subunit alpha-1 (Homo sapiens) (UniProt P63096). As to the kind of experiment: qHTS Assay for Inhibitors of RGS12 GoLoco Motif Activity (Green Fluorophore) (AID 879).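 Further: 0% = labeled peptide with Gαi1 and full inhibition = labeled peptide alone without protein; negative values mean loss of peptide binding seen as reduced polarization.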 Put shortly:
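Fluorescence polarization assay: 50 nM Gαi1 with 10 nM FITC-labeled RGS12 GoLoco peptide in 10 mM Tris pH 7.5, 150 mM NaCl, 0.1 mM GDP, 0.05% NP40, 10 min at room temperature with compound.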

Assay [9] has as its target Cytochrome P450 3A4 (Homo sapiens) (UniProt P08684). Put plainly: qHTS Assay for Inhibitors and Substrates of Cytochrome P450 3A4 (AID 884). Further: on the % scale 0 is the no-effect control and ±100 the full control effect; nearly all actives have a fitted effect of over 50% in size. Put shortly: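 20 nM human CYP3A4 with 25 uM Luciferin-PPXE (at KM) in 200 mM KPO4, preincubated 10 min with compound; NADPH regeneration started a 60 min RT reaction. Luciferin detected by luminescence, normalized to 57 uM ketoconazole as full inhibition.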

Assay [10] has the same target. Put plainly: qHTS Assay for Activators of Cytochrome P450 3A4 (AID 885). Further: potency means the concentration at half of the fitted maximal effect; nearly all actives have a fitted effect of over 65% in size. Put shortly: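 Quantitative HTS format: compounds preincubated with 20nM human CYP3A4 and Luciferin-PPXE substrate at KM, reaction started by NADPH regeneration, stopped after 60 min, luciferase luminescence read 20 min later.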
The target of assay [11] is Cytochrome P450 2C19 (Homo sapiens) (UniProt P33261). Put plainly: qHTS Assay for Inhibitors and Substrates of Cytochrome P450 2C19 (AID 899). Further: potency means the concentration at half of the fitted maximal effect; nearly all actives have a fitted effect of over 60% in size. Put shortly: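 5 nM human CYP2C19 with 10uM Luciferin-H EGE (at KM) in 50mM KPO4, compound preincubated 10 min at 37C, then NADPH regeneration for 60 min at 37C. Luciferin read by luminescence after detection reagent; normalized to 57uM ketoconazole as full inhibition.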
Sequence of Cytochrome P450 2C19 (Homo sapiens) (P33261 whole entry, looked up): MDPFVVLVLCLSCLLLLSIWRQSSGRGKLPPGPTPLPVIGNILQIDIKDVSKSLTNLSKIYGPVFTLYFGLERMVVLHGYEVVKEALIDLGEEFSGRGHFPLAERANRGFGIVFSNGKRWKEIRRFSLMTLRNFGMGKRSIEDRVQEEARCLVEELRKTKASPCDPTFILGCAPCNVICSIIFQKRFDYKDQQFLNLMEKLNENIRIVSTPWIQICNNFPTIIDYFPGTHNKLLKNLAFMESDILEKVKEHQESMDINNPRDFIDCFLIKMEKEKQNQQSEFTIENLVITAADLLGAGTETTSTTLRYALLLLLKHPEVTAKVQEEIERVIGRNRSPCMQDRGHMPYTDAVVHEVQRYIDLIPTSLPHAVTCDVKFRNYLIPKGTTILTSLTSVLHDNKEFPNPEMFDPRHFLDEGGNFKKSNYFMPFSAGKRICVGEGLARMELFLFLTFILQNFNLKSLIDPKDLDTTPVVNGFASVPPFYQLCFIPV

The nature of assay [12]: qHTS Assay for Identification of Small Molecule Agonists for Thrombopoietin (TPO) Signaling Pathway (AID 917). Further: on the % scale 0 is the no-effect control and ±100 the full control effect. Put shortly: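 Murine Ba/F3 cells expressing human TPO receptor and GPIIb-promoter luciferase, IL-3-starved overnight, given compound plus TPO at 26 pM (EC50). After 24 h at 37 C, 5% CO2, luminescence read.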
Assay [13] deals with Muscarinic acetylcholine receptor M1 (Rattus norvegicus) (UniProt P08482). As to the kind of experiment: qHTS Assay for Antagonists of Acetylcholine Muscarinic M1 Receptor: Kinetic Measurement of Intracellular Calcium Response (AID 943).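 Further: Fluo-4 calcium signal as peak divided by basal fluorescence over 4 min; nearly all actives have a fitted effect of over 75% in size.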 Put shortly: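 CHO cells stably expressing rat M1 were loaded with no-wash Fluo-4 dye for 1 h at 37C, pre-incubated 10 min with compound, then challenged with EC80 carbachol (100 nM final); kinetic calcium read 4 min, peak/basal ratio.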
Sequence of Muscarinic acetylcholine receptor M1 (Rattus norvegicus) (P08482 whole entry, looked up): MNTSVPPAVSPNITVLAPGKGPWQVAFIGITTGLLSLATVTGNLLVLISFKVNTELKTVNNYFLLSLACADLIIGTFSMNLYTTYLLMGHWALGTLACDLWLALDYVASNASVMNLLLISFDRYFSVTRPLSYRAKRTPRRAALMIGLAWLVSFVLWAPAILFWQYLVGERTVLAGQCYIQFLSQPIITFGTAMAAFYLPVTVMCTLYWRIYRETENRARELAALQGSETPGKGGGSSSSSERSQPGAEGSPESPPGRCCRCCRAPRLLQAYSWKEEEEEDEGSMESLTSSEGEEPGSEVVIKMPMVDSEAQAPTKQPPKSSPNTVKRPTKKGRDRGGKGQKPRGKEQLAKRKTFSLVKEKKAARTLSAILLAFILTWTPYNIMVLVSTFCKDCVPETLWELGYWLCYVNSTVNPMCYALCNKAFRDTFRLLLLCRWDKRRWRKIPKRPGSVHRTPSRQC

The target is the same in assay [14]. Put plainly: qHTS Assay for Antagonists of Acetylcholine Muscarinic M1 Receptor: Measurement of IP-One Response (AID 944). Further: nearly all actives have a fitted effect of over 75% in size. Put shortly:
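CHO cells expressing rat M1 receptor, recovered overnight, were pre-incubated 10 min with compound, then stimulated 30 min with carbachol at EC80 (200 nM) in LiCl-containing buffer, pH 7.4. IP1 accumulation was read by HTRF (620/665 nm).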

Assay [15] concerns the target Alpha-galactosidase (Coffea arabica) (UniProt Q42656). Put plainly: Counterscreen for Glucocerebrosidase Inhibitors: qHTS Assay for Coffee Bean alpha-Galactosidase at pH 4.5 (AID 957).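 Further: plate controls were enzyme alone for no effect and no enzyme for full effect.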 Put shortly:
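Green coffee bean enzyme (2 nM final) was incubated with compounds (0.7 nM to 77 uM) and 4-methylumbelliferyl alpha-D-galactopyranoside (80 uM final) in 50 mM citric acid, 0.005% Tween-20, pH 4.5, 20 min at room temperature; AC50 from Hill fits.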

The target of assay [16] is Pyruvate kinase (Leishmania mexicana) (UniProt Q27686). Put plainly: qHTS Validation Assay for Activators of Leishmania Mexicana Pyruvate Kinase (AID 959). Put shortly:
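Read-out: luminescence from PKLight stop/detection reagent, data normalized to DMSO. Reaction: 0.2 nM E451W LmPYK, 0.5 mM PEP, 0.1 mM ADP, pH 7.2, 1 h room temperature.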

For assay [17], the target named is Alpha-galactosidase A (Homo sapiens) (UniProt P06280). As to the kind of experiment: Counterscreen for Glucocerebrosidase Inhibitors: qHTS Assay for Human alpha-Galactosidase at pH 4.5 (AID 992). Further: 0% is about no effect. Put shortly: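 Read-out is 4-methylumbelliferone fluorescence (365 nm excitation, 440 nm emission) after a pH 10 NaOH/glycine stop. Reactions held 2 nM enzyme and 80 uM substrate at pH 4.5 for 20 min at room temperature.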
Sequence of Alpha-galactosidase A (Homo sapiens) (P06280 whole entry, looked up): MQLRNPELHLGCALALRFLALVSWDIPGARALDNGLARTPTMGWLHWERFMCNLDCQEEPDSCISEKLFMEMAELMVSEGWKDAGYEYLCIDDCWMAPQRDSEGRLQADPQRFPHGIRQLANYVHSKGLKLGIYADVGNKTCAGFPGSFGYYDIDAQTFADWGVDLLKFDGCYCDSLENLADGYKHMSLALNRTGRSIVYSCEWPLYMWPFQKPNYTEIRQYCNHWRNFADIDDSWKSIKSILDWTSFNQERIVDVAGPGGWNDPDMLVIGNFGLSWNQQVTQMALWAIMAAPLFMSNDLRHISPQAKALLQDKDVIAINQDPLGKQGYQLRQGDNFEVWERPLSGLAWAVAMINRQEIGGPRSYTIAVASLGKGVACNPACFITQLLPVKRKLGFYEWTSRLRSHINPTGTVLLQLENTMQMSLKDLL

Assay [18] concerns the target alpha-glucosidase (Oryza sativa, rice) (UniProt Q653V4). As to the kind of experiment: Counterscreen for Glucocerebrosidase Inhibitors: qHTS Assay for Rice alpha-Glucosidase at pH 5.0 (AID 997).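 Further: 0% = full activity with enzyme and -100% = basal without enzyme.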 Put shortly:
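Rice alpha-glucosidase (4 nM final) with 400 uM 4-methylumbelliferyl-alpha-D-glucopyranoside in citrate buffer pH 5.0, 20 min at room temperature, stopped at pH 10; fluorescence 365/440 nm, compounds 0.7 nM–77 uM, AC50 from Hill fits.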

Assay [19] has as its target Alpha-galactosidase (Coffea arabica) (UniProt Q42656). Put plainly: Counterscreen for Glucocerebrosidase Inhibitors: qHTS Assay for Coffee Bean alpha-Galactosidase at pH 5.9 (AID 998).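 Further: plate controls were uninhibited enzyme for no effect and no-enzyme basal signal for full effect.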 Put shortly: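 Green coffee bean enzyme (2 nM) with 4-methylumbelliferyl alpha-D-galactopyranoside (80 uM) in 50 mM citric acid, 0.005% Tween-20, pH 5.9, 20 min at room temperature; compounds 0.7 nM–77 uM. Stopped at pH 10, fluorescence Ex365/Em440; Hill-fit AC50.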

Assay [20] in a line: Validation of Assay for Modulators of Lamin A Splicing (AID 1459; active means well fitted curve in the direction sought with a large enough effect in the signal ratio; the % refers to the signal ratio;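 further: cells exposed to compound for two days before reading; 0% is about no effect; ratio rise marks activators and ratio drop marks inhibitors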). Put shortly: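 S3 HeLa stably expressing lamin A-EGFP splicing minigene and DsRed2, 600 cells/well in Opti-MEM with 2% FBS, treated 48 h at 37C; laser-scanning cytometry gives GFP/RFP total intensity ratio; ancitabine positive control, 0.5% DMSO vehicle.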
Assay [21] concerns the target DNA repair nuclease/redox regulator APEX1 (Homo sapiens) (UniProt P27695). Put plainly: qHTS Validation Assay for Inhibitors of the Human Apurinic/apyrimidinic Endonuclease 1 (APE1) (AID 1705). Put shortly: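 Fluorogenic double-stranded THF abasic-site substrate (5'-TAMRA/3'-BHQ-2), 50 nM final. Enzyme preincubated with compound 15 min at room temperature, then substrate added. Kinetic fluorescence (ex 525/em 598 nm) read three times at 60 s intervals; activity taken as third-minus-first read difference.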

Assay [22] is described as follows: Counterscreen for APE1 Inhibitors: Fluorescent Dye Displacement Validation Assay (AID 1707).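 Further: plate controls were ThO with dsDNA and no compound for no effect and ThO without dsDNA for full effect.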 Put shortly:
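ThO 250 nM + dsDNA 50 nM (THF abasic site, 5'-TAMRA), Tris-HCl pH7.5/50mM NaCl/2 mM MgCl2/0.01% Tween-20; compounds pin-transferred; ex 480/em 540 nm endpoint. Neutral = no compound; no-DNA ThO wells = negative control.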

Sequence of Cytochrome P450 3A4 (Homo sapiens) (P08684 whole entry, looked up): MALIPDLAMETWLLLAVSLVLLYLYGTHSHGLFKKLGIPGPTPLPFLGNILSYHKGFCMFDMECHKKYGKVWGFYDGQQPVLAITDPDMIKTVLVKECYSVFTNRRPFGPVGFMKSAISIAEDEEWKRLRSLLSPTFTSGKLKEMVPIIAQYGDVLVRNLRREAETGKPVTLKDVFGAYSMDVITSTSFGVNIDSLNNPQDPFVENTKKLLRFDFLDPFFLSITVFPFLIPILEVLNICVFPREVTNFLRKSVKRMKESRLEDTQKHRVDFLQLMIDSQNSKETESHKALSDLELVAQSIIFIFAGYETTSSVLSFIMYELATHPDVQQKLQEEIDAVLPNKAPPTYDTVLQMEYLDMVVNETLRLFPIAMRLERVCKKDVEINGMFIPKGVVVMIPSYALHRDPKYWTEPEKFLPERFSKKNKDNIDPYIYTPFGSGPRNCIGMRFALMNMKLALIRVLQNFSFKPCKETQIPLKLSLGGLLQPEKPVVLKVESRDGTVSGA
Sequence of Alpha-galactosidase (Coffea arabica) (Q42656 whole entry, looked up): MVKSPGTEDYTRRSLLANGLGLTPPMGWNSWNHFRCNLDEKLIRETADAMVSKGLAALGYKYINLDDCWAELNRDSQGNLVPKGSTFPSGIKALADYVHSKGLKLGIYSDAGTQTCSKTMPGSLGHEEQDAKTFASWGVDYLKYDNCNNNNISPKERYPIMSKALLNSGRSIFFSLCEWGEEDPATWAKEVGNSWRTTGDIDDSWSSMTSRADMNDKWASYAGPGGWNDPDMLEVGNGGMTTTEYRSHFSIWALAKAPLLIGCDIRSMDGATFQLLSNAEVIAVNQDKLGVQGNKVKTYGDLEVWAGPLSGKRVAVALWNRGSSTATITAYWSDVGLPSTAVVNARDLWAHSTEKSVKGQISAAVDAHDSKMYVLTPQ
Sequence of Guanine nucleotide-binding protein G(i) subunit alpha-1 (Homo sapiens) (P63096 whole entry, looked up): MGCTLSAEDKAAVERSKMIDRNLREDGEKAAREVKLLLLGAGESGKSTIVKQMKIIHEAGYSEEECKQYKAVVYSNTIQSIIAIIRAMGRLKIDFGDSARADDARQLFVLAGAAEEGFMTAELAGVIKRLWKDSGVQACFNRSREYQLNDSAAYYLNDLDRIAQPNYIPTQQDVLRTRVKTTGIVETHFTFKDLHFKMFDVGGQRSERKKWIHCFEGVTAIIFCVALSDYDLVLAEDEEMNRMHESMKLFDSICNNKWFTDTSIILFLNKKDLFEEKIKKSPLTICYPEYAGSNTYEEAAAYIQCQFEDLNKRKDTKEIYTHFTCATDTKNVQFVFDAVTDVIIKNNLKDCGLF
Sequence of DNA repair nuclease/redox regulator APEX1 (Homo sapiens) (P27695 whole entry, looked up): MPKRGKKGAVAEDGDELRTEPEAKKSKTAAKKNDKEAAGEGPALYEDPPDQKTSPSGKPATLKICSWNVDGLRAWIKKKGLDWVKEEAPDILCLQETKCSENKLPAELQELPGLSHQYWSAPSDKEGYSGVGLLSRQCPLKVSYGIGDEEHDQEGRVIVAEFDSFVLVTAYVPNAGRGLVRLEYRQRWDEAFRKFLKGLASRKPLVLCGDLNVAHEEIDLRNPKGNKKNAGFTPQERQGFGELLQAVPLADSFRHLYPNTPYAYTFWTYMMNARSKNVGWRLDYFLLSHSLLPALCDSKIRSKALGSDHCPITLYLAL
Sequence of Pyruvate kinase (Leishmania mexicana) (Q27686 2-499 E452W): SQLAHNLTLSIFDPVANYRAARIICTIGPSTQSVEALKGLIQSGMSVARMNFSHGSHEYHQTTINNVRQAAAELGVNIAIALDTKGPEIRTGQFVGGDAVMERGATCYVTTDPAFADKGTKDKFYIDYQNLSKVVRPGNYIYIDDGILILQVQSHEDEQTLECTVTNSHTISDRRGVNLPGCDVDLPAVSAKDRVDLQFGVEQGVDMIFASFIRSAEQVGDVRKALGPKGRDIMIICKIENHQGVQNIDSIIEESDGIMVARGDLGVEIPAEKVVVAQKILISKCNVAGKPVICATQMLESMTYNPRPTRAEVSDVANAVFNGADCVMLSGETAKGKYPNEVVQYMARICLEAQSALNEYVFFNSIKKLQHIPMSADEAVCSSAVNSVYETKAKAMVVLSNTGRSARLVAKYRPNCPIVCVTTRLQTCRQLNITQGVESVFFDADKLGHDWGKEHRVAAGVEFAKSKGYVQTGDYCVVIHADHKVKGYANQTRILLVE

Consider `COC(=O)c1cc2c(cn1)[nH]c1ccccc12`, for which the result in assay [1], in [3], in assay [6], in assay [8], in [12] and in [15] was inactive. For the same compound, the outcome in [17], in assay [18], in [19] and in [20] was inactive. The activity change, negative = inhibition in assay [2] is -0.308%. For the same compound, the Potency in assay [4] is above 46 µM; in [5], above 46 µM; in [10], 15.8 µM (active); in [11] it was 3.98 µM (active). Moreover, the Potency result in assay [7], in assay [9], in assay [13], in assay [14], in assay [16] and in assay [21] was “inactive” throughout. Also, in assay [22], the Potency entry is “inactive”.
